Results reported in the supplement of paper PMC4709259.
Structures can show the parent of a compound that is named as a salt. ± gives the standard deviation.

What was measured:
[1] = test system: Jurkat; test: mean cell size (FSC-A) relative to DMSO control (fraction of control); higher = larger cells; details: 48 h
Outline: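 Jurkat cells at 600 cells/µl were incubated for 1 h and then treated for 48h with the Enzo Screen-Well FDA Approved Drug Library v2.0 at 25µM, with DMSO at 0.9% (v/v) final. Compounds that reduced counts below 20% of controls were retested in 10-fold dilutions down to 25nM. Cell count and mean cell size, taken as forward scatter area, were measured by flow cytometry relative to solvent-only controls. Each plate carried 6-12 controls, and values are means of 3 biological replicates.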

[2] = test system: Jurkat; test: cell count relative to DMSO control (fraction of control); higher = more cells (less growth inhibition); details: 48 h

CCOc1cc(CC(=O)N[C@@H](CC(C)C)c2ccccc2N2CCCCC2)ccc1C(=O)O [Repaglinide] (concentration: 25 µM)
mean cell size [1]: 1.03 ± 0.022
cell count [2]: 0.728 ± 0.063

CN(C)[C@@H]1C(=O)C(C(N)=O)=C(O)[C@@]2(O)C(=O)C3=C(O)c4c(O)ccc(Cl)c4[C@@H](O)[C@H]3C[C@@H]12 [Demeclocycline·HCl] (concentration: 25 µM)
mean cell size [1]: 0.811 ± 0.028
cell count [2]: 0.219 ± 0.039

OCCN(CCO)c1nc(N2CCCCC2)c2nc(N(CCO)CCO)nc(N3CCCCC3)c2n1 [Dipyridamole] (concentration: 25 µM)
mean cell size [1]: 0.9538 ± 0.0084
cell count [2]: 0.652 ± 0.1

Oc1c(Cl)cc(Cl)c(Cl)c1Cc1c(O)c(Cl)cc(Cl)c1Cl [Hexachlorophene] (concentration: 2.5 µM)
mean cell size [1]: 0.904 ± 0.016
cell count [2]: 0.433 ± 0.035

NC[C@@H]1O[C@H](O[C@H]2[C@@H](O)[C@H](O[C@@H]3[C@@H](O)[C@H](N)C[C@H](N)[C@H]3O[C@H]3O[C@H](CN)[C@@H](O)[C@H](O)[C@H]3N)O[C@@H]2CO)[C@H](N)[C@@H](O)[C@@H]1O [Neomycin Sulfate] (concentration: 25 µM)
mean cell size [1]: 0.935 ± 0.018
cell count [2]: 0.944 ± 0.038

NCCNCCNCCN [Trientine Dihydrochloride] (concentration: 25 µM)
mean cell size [1]: 0.949 ± 0.04
cell count [2]: 1.02 ± 0.14

NC(=O)N1c2ccccc2C=Cc2ccccc21 [Carbamazepine] (concentration: 25 µM)
mean cell size [1]: 0.955 ± 0.044
cell count [2]: 1.14 ± 0.065

CCCCN1CCCCC1C(=O)Nc1c(C)cccc1C (stereo not given) [Bupivacaine·HCl] (concentration: 25 µM)
mean cell size [1]: 0.982 ± 0.02
cell count [2]: 0.656 ± 0.097

CC12CC3CC(C)(C1)CC(N)(C3)C2 [Memantine·HCl] (concentration: 25 µM)
mean cell size [1]: 1 ± 0.061
cell count [2]: 0.797 ± 0.017

O=C1Cc2cc(CCN3CCN(c4nsc5ccccc45)CC3)c(Cl)cc2N1 [Ziprasidone] (concentration: 25 µM)
mean cell size [1]: 0.98 ± 0.062
cell count [2]: 0.838 ± 0.098

Cc1ccc(Nc2nccc(N(C)c3ccc4c(C)n(C)nc4c3)n2)cc1S(N)(=O)=O [Pazopanib·HCl] (concentration: 25 µM)
mean cell size [1]: 0.9554 ± 0.0092
cell count [2]: 0.772 ± 0.12

C[C@H]1C[C@@H]2[C@H]([C@@H](O)C[C@@]3(C)[C@H]2CC[C@]3(O)C(=O)CO)[C@@]2(C)C=CC(=O)C=C12 [Methylprednisolone] (concentration: 25 µM)
mean cell size [1]: 0.908 ± 0.013
cell count [2]: 0.873 ± 0.025

CN1CCN(C2=Nc3ccccc3Oc3ccc(Cl)cc32)CC1 [Loxapine Succinate] (concentration: 25 µM)
mean cell size [1]: 0.908 ± 0.024
cell count [2]: 1.16 ± 0.1

CCCCCOc1ccc(-c2cc(-c3ccc(C(=O)N[C@H]4C[C@@H](O)[C@@H](O)NC(=O)[C@@H]5[C@@H](O)[C@@H](C)CN5C(=O)[C@H]([C@H](O)CC(N)=O)NC(=O)[C@H]([C@H](O)[C@@H](O)c5ccc(O)c(OS(=O)(=O)O)c5)NC(=O)[C@@H]5C[C@@H](O)CN5C(=O)[C@H]([C@@H](C)O)NC4=O)cc3)no2)cc1 [Micafungin] (concentration: 25 µM)
mean cell size [1]: 0.993 ± 0.031
cell count [2]: 0.52 ± 0.081

CN(C)CCOC(c1ccccc1)c1ccccc1.Cn1c(=O)c2[nH]c(Cl)nc2n(C)c1=O [Dimenhydrinate] (concentration: 25 µM)
mean cell size [1]: 1.05 ± 0.051
cell count [2]: 0.558 ± 0.15
